# Columns and labels:
# Test in all cases: DAPPL (digital affinity profiling via proximity ligation, sequencing); 10 mM Tris-HCl pH 7.5, 50 mM NaCl, 1 mM DTT, 4% glycerol, room temperature, 30 min; GST-TFs on glutathione beads, 16-mer random dsDNA library, 0.1% formaldehyde crosslink after washing; high values mean tight binding
# FEV = target: T1, FEV (Homo sapiens, UniProt Q99581 1-238); settings: protein: recombinant; tags: N-terminal GST; dsDNA, one strand shown
# T1 sequence: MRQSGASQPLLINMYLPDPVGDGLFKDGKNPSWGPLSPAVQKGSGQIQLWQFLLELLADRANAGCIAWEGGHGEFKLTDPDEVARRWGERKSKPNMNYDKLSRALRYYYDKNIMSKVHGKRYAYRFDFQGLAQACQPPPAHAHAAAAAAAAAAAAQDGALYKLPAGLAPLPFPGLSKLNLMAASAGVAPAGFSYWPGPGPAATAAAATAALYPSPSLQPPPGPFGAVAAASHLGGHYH
# Procedure, shortened: (§1)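 Human transcription factors were made in yeast as GST fusions, captured on glutathione beads and barcoded with DNA. With a tag-only sample included, the pool was incubated with 200 nmole of a random double-stranded 16-mer DNA library in Tris/NaCl/DTT/glycerol buffer at room temperature for 30 min, then crosslinked with 0.1% formaldehyde after washing, ligated by proximity, amplified and sequenced. For binding signal, each hexamer's read frequency for a factor is divided by its frequency for the tag-only sample.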
# ETV5 = ETV5 (Homo sapiens, UniProt P41161 1-510); settings: protein: recombinant; tags: N-terminal GST; dsDNA, one strand shown
# Sequence of ETV5 (P41161 whole entry): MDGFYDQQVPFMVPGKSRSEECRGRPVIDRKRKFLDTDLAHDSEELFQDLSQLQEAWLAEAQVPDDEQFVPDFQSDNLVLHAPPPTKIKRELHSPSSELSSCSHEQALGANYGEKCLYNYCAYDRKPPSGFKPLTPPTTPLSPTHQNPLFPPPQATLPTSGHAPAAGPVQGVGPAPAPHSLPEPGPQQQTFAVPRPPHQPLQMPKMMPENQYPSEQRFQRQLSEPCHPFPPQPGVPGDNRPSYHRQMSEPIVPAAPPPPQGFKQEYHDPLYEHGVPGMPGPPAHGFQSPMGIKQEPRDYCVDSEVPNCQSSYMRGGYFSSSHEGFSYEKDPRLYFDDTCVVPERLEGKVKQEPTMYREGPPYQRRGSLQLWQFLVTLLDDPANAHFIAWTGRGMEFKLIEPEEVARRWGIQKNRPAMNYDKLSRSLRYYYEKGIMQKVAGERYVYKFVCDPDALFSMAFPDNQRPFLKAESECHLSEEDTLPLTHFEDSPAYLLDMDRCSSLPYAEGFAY
# Procedure, shortened: as §1
# HSF1 = HSF1 (Homo sapiens, UniProt Q00613 1-529); settings: protein: recombinant; tags: N-terminal GST; chain copies: 3; dsDNA, one strand shown
# Sequence of HSF1 (Q00613 whole entry): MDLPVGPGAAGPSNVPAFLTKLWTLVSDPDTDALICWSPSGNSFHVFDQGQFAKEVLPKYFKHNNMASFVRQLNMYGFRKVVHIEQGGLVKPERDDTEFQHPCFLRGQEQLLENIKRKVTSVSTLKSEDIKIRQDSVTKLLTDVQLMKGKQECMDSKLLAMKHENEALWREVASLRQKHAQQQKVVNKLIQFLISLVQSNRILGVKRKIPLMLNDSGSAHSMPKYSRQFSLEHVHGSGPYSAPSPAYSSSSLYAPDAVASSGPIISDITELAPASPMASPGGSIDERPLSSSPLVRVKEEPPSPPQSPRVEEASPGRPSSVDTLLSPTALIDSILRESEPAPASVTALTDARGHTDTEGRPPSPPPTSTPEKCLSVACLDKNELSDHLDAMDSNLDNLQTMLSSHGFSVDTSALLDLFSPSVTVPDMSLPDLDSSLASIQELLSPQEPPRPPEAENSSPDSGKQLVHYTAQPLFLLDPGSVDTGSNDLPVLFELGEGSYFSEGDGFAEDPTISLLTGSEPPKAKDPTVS
# Procedure, shortened: as §1
# SPIC = target: T2, SPIC (Homo sapiens, UniProt Q8N5J4 1-248); settings: protein: recombinant; tags: N-terminal GST; dsDNA, one strand shown
# T2 sequence: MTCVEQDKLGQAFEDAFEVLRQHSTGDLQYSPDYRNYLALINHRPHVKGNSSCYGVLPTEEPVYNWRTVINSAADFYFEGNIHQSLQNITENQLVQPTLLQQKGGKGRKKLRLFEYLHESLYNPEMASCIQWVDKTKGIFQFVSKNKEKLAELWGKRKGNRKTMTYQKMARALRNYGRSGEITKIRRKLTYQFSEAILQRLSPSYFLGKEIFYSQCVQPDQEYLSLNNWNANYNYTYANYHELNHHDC
# Procedure, shortened: as §1
# ELF4 = ELF4 (Homo sapiens, UniProt Q99607 1-663); settings: protein: recombinant; tags: N-terminal GST; dsDNA, one strand shown
# Sequence of ELF4 (Q99607 whole entry): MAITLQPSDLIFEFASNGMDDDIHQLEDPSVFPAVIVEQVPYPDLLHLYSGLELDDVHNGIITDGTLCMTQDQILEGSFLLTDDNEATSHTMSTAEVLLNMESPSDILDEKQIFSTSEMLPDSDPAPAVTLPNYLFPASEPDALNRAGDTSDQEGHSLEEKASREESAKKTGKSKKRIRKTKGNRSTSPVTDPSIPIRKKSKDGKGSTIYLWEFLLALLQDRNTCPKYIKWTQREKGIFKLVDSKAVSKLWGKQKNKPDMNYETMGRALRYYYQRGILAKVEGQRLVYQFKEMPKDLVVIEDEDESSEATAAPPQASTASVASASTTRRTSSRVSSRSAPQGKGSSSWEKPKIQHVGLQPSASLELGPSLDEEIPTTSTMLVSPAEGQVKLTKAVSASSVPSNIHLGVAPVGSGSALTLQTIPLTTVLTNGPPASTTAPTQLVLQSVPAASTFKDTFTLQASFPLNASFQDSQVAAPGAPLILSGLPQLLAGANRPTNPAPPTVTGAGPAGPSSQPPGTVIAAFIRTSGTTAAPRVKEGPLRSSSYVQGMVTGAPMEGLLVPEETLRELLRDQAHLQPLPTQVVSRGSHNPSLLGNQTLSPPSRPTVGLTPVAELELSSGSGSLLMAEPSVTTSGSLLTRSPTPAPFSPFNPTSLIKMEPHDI
# Procedure, shortened: as §1
# ELK4 = target: T3, ELK4 (Homo sapiens, UniProt P28324-2 1-405); settings: protein: recombinant; tags: N-terminal GST; dsDNA, one strand shown
# T3 sequence: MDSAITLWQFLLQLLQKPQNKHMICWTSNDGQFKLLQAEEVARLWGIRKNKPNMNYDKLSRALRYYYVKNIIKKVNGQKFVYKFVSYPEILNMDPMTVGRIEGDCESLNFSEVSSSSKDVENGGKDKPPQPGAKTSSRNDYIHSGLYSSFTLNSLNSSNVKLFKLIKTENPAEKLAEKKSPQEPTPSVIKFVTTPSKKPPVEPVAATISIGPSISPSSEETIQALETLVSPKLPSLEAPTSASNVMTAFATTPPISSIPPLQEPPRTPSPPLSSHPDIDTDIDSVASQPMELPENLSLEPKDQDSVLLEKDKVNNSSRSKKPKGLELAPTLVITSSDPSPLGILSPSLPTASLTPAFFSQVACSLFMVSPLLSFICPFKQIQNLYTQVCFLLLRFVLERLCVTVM
# Procedure, shortened: as §1
# ETV2 = target: T4, ETV2 (Homo sapiens, UniProt O00321 1-342); settings: protein: recombinant; tags: N-terminal GST; dsDNA, one strand shown
# T4 sequence: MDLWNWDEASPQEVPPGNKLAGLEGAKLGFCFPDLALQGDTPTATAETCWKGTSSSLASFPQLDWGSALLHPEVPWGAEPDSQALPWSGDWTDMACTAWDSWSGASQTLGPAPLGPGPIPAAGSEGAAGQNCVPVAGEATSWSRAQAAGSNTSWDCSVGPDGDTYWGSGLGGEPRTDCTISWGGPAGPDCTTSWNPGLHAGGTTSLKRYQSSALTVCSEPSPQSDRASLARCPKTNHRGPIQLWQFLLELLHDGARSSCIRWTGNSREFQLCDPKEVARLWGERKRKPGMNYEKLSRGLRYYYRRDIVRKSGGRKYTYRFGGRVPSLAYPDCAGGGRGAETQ
# Procedure, shortened: as §1
# ELF3 = target: T5, ELF3 (Homo sapiens, UniProt P78545 1-371); settings: protein: recombinant; tags: N-terminal GST; dsDNA, one strand shown
# T5 sequence: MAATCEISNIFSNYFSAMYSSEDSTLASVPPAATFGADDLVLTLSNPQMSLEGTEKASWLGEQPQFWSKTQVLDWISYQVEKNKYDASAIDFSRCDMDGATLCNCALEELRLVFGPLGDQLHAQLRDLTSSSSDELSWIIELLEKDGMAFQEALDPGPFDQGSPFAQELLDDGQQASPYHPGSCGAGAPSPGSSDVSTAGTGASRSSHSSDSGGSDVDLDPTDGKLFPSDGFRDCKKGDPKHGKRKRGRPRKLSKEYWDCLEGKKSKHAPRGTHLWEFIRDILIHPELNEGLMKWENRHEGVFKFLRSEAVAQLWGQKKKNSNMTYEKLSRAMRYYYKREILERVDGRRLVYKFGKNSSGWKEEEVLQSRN
# Procedure, shortened: as §1
# CRX = CRX (Homo sapiens, UniProt O43186 1-299); settings: protein: recombinant; tags: N-terminal GST; dsDNA, one strand shown
# Sequence of CRX (O43186 whole entry): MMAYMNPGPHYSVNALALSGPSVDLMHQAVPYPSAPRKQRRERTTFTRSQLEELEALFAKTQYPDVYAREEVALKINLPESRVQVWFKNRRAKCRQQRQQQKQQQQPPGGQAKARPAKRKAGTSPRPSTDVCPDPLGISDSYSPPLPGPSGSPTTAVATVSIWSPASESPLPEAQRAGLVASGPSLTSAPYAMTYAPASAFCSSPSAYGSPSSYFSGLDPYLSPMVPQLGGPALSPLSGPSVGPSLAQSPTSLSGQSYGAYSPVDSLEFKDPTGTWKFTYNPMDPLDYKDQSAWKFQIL
# Procedure, shortened: as §1
# ETV1 = ETV1 (Homo sapiens, UniProt P50549 1-477); settings: protein: recombinant; tags: N-terminal GST; dsDNA, one strand shown
# Sequence of ETV1 (P50549 whole entry): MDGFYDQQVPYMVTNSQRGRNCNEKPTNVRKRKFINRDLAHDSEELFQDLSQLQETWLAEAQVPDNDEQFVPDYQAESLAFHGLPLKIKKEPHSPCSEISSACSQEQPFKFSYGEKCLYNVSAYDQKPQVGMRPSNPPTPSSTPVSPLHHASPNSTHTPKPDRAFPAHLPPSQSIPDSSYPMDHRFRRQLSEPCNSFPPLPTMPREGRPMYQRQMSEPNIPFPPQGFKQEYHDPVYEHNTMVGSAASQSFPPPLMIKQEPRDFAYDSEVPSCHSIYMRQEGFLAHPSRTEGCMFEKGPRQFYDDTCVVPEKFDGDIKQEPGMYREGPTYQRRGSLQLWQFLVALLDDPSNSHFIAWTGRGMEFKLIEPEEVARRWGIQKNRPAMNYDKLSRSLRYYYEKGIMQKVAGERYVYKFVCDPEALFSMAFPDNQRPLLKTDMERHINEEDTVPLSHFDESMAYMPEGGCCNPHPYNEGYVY
# Procedure, shortened: as §1
sequence,measurement,setting,value
CACTCT,binding signal,FEV,"1.24 fold enrichment (6-mer frequency, TF over GST control)"
same,binding signal,ETV5,"1.29 fold enrichment (6-mer frequency, TF over GST control)"
same,binding signal,HSF1,"1.24 fold enrichment (6-mer frequency, TF over GST control)"
same,binding signal,SPIC,"1.22 fold enrichment (6-mer frequency, TF over GST control)"
same,binding signal,ELF4,"1.22 fold enrichment (6-mer frequency, TF over GST control)"
same,binding signal,ELK4,"1.58 fold enrichment (6-mer frequency, TF over GST control)"
same,binding signal,ETV2,"1.37 fold enrichment (6-mer frequency, TF over GST control)"
same,binding signal,ELF3,"1.4 fold enrichment (6-mer frequency, TF over GST control)"
same,binding signal,CRX,"1.08 fold enrichment (6-mer frequency, TF over GST control)"
same,binding signal,ETV1,"1.33 fold enrichment (6-mer frequency, TF over GST control)"
